# Reference: PubChem BioAssay
# For part of these data: Potency and affinity values are given separately. Calls of active or inactive are those of the source.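 The calls were made as follows, unless noted: active = primary screen active and over 50% activation in each of two duplicate runs; inactive = the rest.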
# Legend:
# [1] = system: TRPC4 beta (transient receptor potential cation channel C4), mouse; experiment: TRPC4 cation channel opening, retest – cell-based, Fluo4 calcium, HEK293 TRPC4beta/mu-opioid, duplicates, 10 µM, confirmation (AID 2426;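 active = fluorescence ratio normalized to control raised more than 50% in primary screen plus both repeat runs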;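 as to activation: percent rise of integrated ratio over buffer wells lacking compound which define 0%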); settings: Fluo4 calcium fluorescence, at 10 µM; hits give high values
# [2] = system: transient receptor potential cation channel C4 beta (TRPC4), mouse; experiment: TRPC4 cation channel opening, second retest – cell-based, second round, Fluo4, HEK293 TRPC4beta/mu-opioid, 1 µM, confirmation (AID 2461); settings: Fluo4 calcium fluorescence, at 1 µM; hits give high values;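 as to activation: 0% = wells without test compound as baseline of integrated fluorescence ratio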
# [3] = system: TRPC4 (transient receptor potential cation channel C4 beta), mouse; experiment: potentiation of DAMGO EC20 TRPC4 response – cell-based, second round, Fluo-4, HEK293 TRPC4beta/mu-opioid, 1 µM, confirmation (AID 2554;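 active = primary screen hit whose fluorescence ratio, in both repeats, exceeds the weak agonist control mean by 3 SD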); settings: DAMGO EC20, Fluo-4 calcium flux, at 1 µM; hits give high values
# [4] = system: TRPC4 beta (transient receptor potential cation channel C4), mouse; experiment: potentiation of DAMGO EC20 TRPC4 response – cell-based, Fluo-4, HEK293 TRPC4beta/mu-opioid, confirmation (AID 2555;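 active = primary screen hit whose calcium fluorescence ratio, in both repeats, exceeds the weak agonist control mean by 3 SD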); settings: DAMGO EC20, Fluo-4 calcium flux, at 10 µM; hits give high values
# [5] = biological target: Short transient receptor potential channel 4 (Mus musculus) (UniProt Q9QUQ5); experiment: blockers of DAMGO-evoked TRPC4 calcium flux – cell-based, Fluo4, HEK293 TRPC4beta/mu-opioid, confirmation (AID 2636;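 active = calcium signal cut by more than 3 SD below the full-agonist control yet still positive, in both repeats and the earlier primary screen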); settings: at 10 µM; hits give high values
# Short transient receptor potential channel 4 (Mus musculus), sequence (Q9QUQ5 whole entry, looked up): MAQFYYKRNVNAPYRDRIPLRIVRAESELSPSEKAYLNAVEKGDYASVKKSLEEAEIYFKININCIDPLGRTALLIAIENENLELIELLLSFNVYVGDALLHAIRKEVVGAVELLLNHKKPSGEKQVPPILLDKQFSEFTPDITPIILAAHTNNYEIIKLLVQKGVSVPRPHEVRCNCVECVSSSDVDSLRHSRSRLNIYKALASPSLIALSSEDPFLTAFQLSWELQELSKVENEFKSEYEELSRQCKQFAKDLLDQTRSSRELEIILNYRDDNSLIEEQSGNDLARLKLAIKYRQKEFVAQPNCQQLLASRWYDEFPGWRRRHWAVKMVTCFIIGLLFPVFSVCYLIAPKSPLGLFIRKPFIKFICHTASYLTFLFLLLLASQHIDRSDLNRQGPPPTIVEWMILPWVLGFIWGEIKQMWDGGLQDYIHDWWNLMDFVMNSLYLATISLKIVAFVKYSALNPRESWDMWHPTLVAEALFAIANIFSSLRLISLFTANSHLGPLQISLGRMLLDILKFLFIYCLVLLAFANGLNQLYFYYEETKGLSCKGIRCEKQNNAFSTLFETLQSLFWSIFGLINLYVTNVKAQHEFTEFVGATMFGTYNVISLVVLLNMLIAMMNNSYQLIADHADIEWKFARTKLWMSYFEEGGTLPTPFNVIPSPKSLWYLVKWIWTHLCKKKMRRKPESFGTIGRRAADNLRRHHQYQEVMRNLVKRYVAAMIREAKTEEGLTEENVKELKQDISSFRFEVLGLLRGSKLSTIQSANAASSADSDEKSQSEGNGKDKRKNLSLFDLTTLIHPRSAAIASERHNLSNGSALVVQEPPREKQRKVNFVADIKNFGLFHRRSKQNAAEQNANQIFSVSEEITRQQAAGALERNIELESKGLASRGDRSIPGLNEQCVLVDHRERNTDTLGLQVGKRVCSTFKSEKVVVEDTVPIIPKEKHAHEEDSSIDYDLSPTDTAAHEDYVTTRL
# [6] = biological target: Short transient receptor potential channel 4 (Mus musculus) (UniProt Q9QUQ5); experiment: blockers of DAMGO-evoked TRPC4 calcium flux – cell-based, second round, Fluo4, HEK293 TRPC4beta/mu-opioid, 1 µM, confirmation (AID 2637;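 active = calcium signal ratio cut to more than 3 SD under the fully stimulated control mean yet still positive, in both repeats and the primary screen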); settings: at 1 µM; hits give high values
# [7] = biological target: Short transient receptor potential channel 4 (Mus musculus) (UniProt Q9QUQ5); experiment: calcium entry via TRPC4 opening agents – cell-based, HEK293 TRPC4/mu-opioid, Fluo-4 calcium, dose response (AID 434937;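 active = primary screen activator hit with a dose response curve and TRPC4 channel activation at any tested dose; inactive = no activation, no dose response, or not a primary hit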)
# [8] = biological target: Short transient receptor potential channel 4 (Mus musculus) (UniProt Q9QUQ5); experiment: potentiation of DAMGO-evoked TRPC4 calcium signal – cell-based, HEK293 TRPC4/mu-opioid, Fluo-4 calcium, EC20 DAMGO, dose response (AID 434941;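 active = earlier screen potentiator hit that boosts the TRPC4 ion channel at some dose, with a dose response; inactive = no potentiation, no dose response, or not a prior hit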;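 also: calcium entry triggered by an EC20 dose of DAMGO at the co-expressed mu-opioid receptor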)
# [9] = biological target: Short transient receptor potential channel 6 (Mus musculus) (UniProt Q61143); experiment: TRPC6 blockade by TRPC4 inhibitor hits – cell-based, HEK293, membrane potential dye, duplicate, selectivity assay for TRPC4 inhibitor project, confirmation (AID 434948;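 active = active in primary screen and both duplicates, each dropping signal beyond three positive-control SD with fluorescence still positive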); settings: HEK293 TRPC6, membrane potential dye fluorescence, at 10 µM, stimulated with maximal-effect acetylcholine; hits give high values
# Short transient receptor potential channel 6 (Mus musculus), sequence (Q61143 whole entry, looked up): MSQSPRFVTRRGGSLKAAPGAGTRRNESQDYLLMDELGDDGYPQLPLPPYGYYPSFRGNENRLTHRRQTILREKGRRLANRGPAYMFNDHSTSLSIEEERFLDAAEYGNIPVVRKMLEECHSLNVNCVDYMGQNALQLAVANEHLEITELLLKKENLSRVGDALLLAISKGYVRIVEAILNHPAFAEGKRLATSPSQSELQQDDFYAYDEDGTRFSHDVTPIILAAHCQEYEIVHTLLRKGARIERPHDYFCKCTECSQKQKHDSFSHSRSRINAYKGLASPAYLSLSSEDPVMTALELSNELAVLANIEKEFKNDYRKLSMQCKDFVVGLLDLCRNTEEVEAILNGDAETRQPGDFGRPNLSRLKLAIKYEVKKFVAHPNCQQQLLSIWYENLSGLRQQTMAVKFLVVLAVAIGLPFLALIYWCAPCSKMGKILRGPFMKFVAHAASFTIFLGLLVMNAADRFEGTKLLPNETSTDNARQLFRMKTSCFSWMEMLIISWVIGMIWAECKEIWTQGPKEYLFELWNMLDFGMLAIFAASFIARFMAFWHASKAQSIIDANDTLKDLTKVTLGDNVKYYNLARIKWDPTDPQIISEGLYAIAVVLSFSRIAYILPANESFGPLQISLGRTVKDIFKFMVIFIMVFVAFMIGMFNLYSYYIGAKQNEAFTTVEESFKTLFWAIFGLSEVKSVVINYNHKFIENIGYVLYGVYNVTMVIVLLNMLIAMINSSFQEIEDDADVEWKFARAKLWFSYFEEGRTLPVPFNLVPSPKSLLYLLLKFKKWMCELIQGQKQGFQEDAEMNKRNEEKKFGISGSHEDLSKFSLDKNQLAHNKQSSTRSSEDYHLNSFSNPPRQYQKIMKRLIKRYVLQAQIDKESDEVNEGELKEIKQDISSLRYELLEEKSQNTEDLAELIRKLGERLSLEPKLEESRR
# [10] = biological target: Short transient receptor potential channel 6 (Mus musculus) (UniProt Q61143); experiment: TRPC6 opening by TRPC4 activator hits – cell-based, HEK293, membrane potential dye, duplicate, selectivity assay for TRPC4 activator project, confirmation (AID 434950;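 active = membrane potential signal rise above negative control mean plus 3 SD in both duplicates, also active in the earlier TRPC4 screen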;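 as to activation: 0% = buffer only wells and 100% = acetylcholine maximal-effect wells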); settings: HEK293 TRPC6, membrane potential fluorescence, at 10 µM; activation: hits give high values; outcome: activation
# [11] = biological target: Short transient receptor potential channel 6 (Mus musculus) (UniProt Q61143); experiment: positive modulators of mouse TRPC6 channel – HEK293 cells, membrane potential dye, duplicate, selectivity assay for TRPC4 potentiator project, confirmation (AID 434952;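 active = compound raising the membrane signal above positive-control mean plus 3 SD in both repeats, and a primary screen hit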); settings: HEK293 TRPC6, membrane potential dye fluorescence, at 10 µM, maximal acetylcholine added after compound; hits give high values
# [12] = biological target: Short transient receptor potential channel 4 (Mus musculus) (UniProt Q9QUQ5); experiment: calcium flux activators in TRPC4/5HT1a cells, counter-screen for TRPC4 activator project, cell-based, second counter screen, HEK293 TRPC4/5HT1a, Fluo-4 (AID 434977;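 active = calcium signal rise above buffer-control mean plus 5 SD in both duplicates, and also a hit in the primary screen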;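 as to activation: plate controls were assay buffer for no effect and maximal serotonin response for full effect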); settings: Fluo-4 calcium flux, at 10 µM; hits give high values
# [13] = serotonin-gated TRPC4 signal block – cell-based, second counter screen, HEK293 TRPC4/5HT1a, Fluo-4, counter-screen for TRPC4 inhibitor project, confirmation (AID 434978;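 active = primary screen active whose calcium signal fell more than 3 SD beyond the full-serotonin control mean in both duplicate plates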;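 as to outcome: serotonin given first at submaximal then at maximal dose after compound preincubation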); settings: Fluo-4 calcium flux, at 10 µM, serotonin added to trigger calcium flux; hits give high values
# [14] = system: TRPC4 (mouse), co-expressed with 5HT1a in HEK293; experiment: enhancement of serotonin-evoked TRPC4 response – cell-based, second counter screen, HEK293 TRPC4/5HT1a, Fluo-4, counter-screen for TRPC4 potentiator project, confirmation (AID 434979;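 active = signal rise over 3 SD above mean of control wells given weak agonist, in both repeats and first screen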); settings: Fluo-4 calcium flux, at 10 µM, serotonin added at its EC20 dose; hits give high values
# [15] = nonspecific calcium rise without TRPC4 – cell-based, HEK293 mu-opioid receptor line, counter-screen for TRPC4 activator project, confirmation (AID 449723;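 active = hit in primary screen, with calcium signal over 5 SD above buffer well mean in both duplicates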;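 also: counter screen cells carry the mu-opioid receptor alone and lack TRPC4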); settings: HEK293 mu-opioid cells, Fluo-4 calcium fluorescence, at 10 µM; hits give high values
# [16] = nonspecific potentiation of DAMGO calcium response – cell-based, HEK293 mu-opioid receptor line, counter-screen for TRPC4 allosteric potentiator project, confirmation (AID 449724;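 active = calcium signal rise more than 3 SD above the low-dose agonist control mean, in both duplicate plates and the primary screen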); settings: HEK293 mu-opioid receptor cells, Fluo-4 calcium flux, at 10 µM, compound added before EC20 DAMGO stimulus; hits give high values
# [17] = nonspecific flux increase, KCNQ1-free cells – parental CHO cells, counter-screen for KCNQ1 potentiator project (AID 493006;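 active = duplicate-averaged activation above buffer control mean plus 5 SD of those controls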;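 also: fluorescence ratio of max minus min over baseline after K+ and Tl+ depolarization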); settings: parental CHO-K1 cells, FluxOR thallium flux, at 10 µM; hits give high values
# [18] = biological target: Potassium voltage-gated channel subfamily KQT member 1 (Homo sapiens) (UniProt P51787); experiment: enhancement of KCNQ1 channel thallium flux – FluxOR thallium flux, CHO cells, duplicates, confirmation (AID 493007;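 active = potentiation averaged over duplicate wells exceeding buffer-only control mean by more than 3 SD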;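 also: 0% = buffer-only wells and 100% = R-L3 activator control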); settings: KCNQ1 cell line, FluxOR thallium flux fluorescence, at 10 µM; hits give high values, % of reference activator effect, buffer zero
# Potassium voltage-gated channel subfamily KQT member 1 (Homo sapiens), sequence (P51787 whole entry, looked up): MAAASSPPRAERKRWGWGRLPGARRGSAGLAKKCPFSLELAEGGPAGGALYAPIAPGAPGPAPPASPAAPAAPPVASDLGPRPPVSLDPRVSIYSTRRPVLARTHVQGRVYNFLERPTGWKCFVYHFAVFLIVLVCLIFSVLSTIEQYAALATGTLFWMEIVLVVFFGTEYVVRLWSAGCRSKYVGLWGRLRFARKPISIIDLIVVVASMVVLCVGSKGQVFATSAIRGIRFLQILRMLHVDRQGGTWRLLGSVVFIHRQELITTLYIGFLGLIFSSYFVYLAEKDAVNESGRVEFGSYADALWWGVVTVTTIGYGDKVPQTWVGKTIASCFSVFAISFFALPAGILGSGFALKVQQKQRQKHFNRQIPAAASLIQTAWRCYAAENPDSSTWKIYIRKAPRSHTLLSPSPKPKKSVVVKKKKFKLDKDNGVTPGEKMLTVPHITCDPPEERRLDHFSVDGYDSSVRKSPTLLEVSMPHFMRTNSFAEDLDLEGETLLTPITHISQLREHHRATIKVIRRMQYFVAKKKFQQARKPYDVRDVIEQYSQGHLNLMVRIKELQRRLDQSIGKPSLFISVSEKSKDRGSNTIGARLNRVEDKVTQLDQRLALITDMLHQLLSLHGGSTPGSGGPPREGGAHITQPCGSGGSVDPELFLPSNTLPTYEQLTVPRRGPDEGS
# [19] = biological target: Potassium voltage-gated channel subfamily KQT member 2 (Rattus norvegicus) (UniProt O88943); experiment: KCNQ2 thallium flux enhancement – KCNQ2-CHO-K1 cells, selectivity assay for KCNQ1 potentiator project (AID 493009;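 active = mean duplicate potentiation above the buffer control mean plus 5 SD of buffer wells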;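 also: assay conditions were tuned for KCNQ1 rather than KCNQ2 modulators; signal is max minus min fluorescence divided by baseline after thallium stimulus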); settings: FluxOR thallium flux fluorescence, at 10 µM; hits give high values, scaled: buffer 0, activator control 100
# Potassium voltage-gated channel subfamily KQT member 2 (Rattus norvegicus), sequence (O88943 whole entry, looked up): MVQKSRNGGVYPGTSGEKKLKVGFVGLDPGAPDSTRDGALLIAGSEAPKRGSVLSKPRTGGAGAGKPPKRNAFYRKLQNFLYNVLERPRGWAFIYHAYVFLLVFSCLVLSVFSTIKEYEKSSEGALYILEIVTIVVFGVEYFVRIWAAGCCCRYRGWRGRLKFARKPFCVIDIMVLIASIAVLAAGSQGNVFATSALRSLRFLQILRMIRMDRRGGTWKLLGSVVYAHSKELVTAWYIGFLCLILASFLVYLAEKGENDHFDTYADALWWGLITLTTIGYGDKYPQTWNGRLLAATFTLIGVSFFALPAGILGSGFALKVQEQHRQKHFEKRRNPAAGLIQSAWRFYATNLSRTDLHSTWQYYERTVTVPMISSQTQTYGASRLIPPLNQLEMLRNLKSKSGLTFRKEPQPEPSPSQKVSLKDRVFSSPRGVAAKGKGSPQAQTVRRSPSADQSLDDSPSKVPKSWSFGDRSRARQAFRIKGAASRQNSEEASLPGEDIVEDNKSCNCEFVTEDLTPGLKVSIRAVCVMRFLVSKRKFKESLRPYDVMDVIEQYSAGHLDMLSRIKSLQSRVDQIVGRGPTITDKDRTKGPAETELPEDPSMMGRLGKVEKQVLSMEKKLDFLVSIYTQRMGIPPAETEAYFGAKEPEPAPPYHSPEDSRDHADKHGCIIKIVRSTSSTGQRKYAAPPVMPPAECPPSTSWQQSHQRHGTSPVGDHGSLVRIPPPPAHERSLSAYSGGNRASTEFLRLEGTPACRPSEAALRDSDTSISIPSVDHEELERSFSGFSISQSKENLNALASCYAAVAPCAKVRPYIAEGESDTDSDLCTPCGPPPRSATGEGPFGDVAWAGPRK
# [20] = biological target: Short transient receptor potential channel 4 (Mus musculus) (UniProt Q9QUQ5); experiment: block of DAMGO-driven TRPC4 calcium entry – cell-based, HEK293 TRPC4/mu-opioid, Fluo-4 calcium, dose response (AID 434942;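 active = primary screen inhibitor hit that blocks the TRPC4 channel at some tested dose, yielding a dose curve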)
smiles,measurement,setting,value
O=Cc1cc(N=Nc2ccccc2Cl)ccc1O,outcome,[1],inactive
same,outcome,[2],inactive
same,outcome,[3],inactive
same,outcome,[4],inactive
same,inhibition,[5],91% (active)
same,outcome,[6],inactive
same,outcome,[7],inactive
same,outcome,[8],inactive
same,outcome,[9],inactive
same,outcome,[10],inactive
same,outcome,[11],inactive
same,outcome,[12],inactive
same,inhibition,[13],30.2% (active)
same,outcome,[14],inactive
same,outcome,[15],inactive
same,outcome,[16],inactive
same,activation,[17],237% (active)
same,potentiation,[18],81% (active)
same,potentiation,[19],248% (active)
O=[N+]([O-])c1cc(C(F)(F)F)ccc1NC1CCN(Cc2ccccc2)C1 (stereo unspecified),outcome,[1],inactive
same,outcome,[2],inactive
same,outcome,[3],inactive
same,outcome,[4],inactive
same,outcome,[5],inactive
same,outcome,[6],inactive
same,outcome,[7],inactive
same,outcome,[20],inactive
same,outcome,[9],inactive
same,outcome,[10],inactive
same,outcome,[11],inactive
same,outcome,[12],inactive
same,outcome,[13],inactive
same,potentiation,[14],23.9% (active)
same,outcome,[15],inactive
same,outcome,[16],inactive
Cc1cccc(/C=N/NC(=O)c2cc(Br)ccc2O)n1,activation,[17],140% (active)
same,potentiation,[18],48% (active)
same,potentiation,[19],182% (active)
CC(C)n1cnc2c(N(C)c3ccccc3)nc(N(CCN(C)C)Cc3ccccc3)nc21,outcome,[1],inactive
same,outcome,[2],inactive
same,outcome,[3],inactive
same,outcome,[4],inactive
same,outcome,[5],inactive
same,outcome,[6],inactive
same,outcome,[8],inactive
same,outcome,[20],inactive
same,outcome,[9],inactive
same,activation,[10],31% (active)
same,outcome,[11],inactive
same,outcome,[12],inactive
same,outcome,[13],inactive
same,outcome,[14],inactive
same,outcome,[15],inactive
same,outcome,[16],inactive
COc1ccc(-n2c3c(cc(C(=O)NNc4ccccc4)c2=O)C(=O)CC(C)(C)C3)cc1,activation,[1],104% (active)
same,outcome,[2],inactive
same,outcome,[3],inactive
same,outcome,[4],inactive
same,outcome,[5],inactive
same,outcome,[6],inactive
same,outcome,[8],inactive
same,outcome,[20],inactive
same,outcome,[9],inactive
same,outcome,[10],inactive
same,outcome,[11],inactive
same,outcome,[12],inactive
same,outcome,[13],inactive
same,outcome,[14],inactive
same,outcome,[15],inactive
same,outcome,[16],inactive
CN1C2C=C(N(CCc3ccccc3)C(=O)c3ccc(Cl)cc3)CC1CC2 (stereo unspecified),outcome,[1],inactive
same,outcome,[2],inactive
same,outcome,[3],inactive
same,outcome,[4],inactive
same,outcome,[5],inactive
same,outcome,[6],inactive
same,outcome,[8],inactive
same,outcome,[20],inactive
same,outcome,[9],inactive
same,activation,[10],50% (active)
same,outcome,[11],inactive
same,outcome,[12],inactive
same,outcome,[13],inactive
same,outcome,[14],inactive
same,outcome,[15],inactive
same,outcome,[16],inactive
CC(CN1CCCC(C(N)=O)C1)c1ccccc1 (stereo unspecified),activation,[1],147% (active)
same,activation,[2],65% (active)
same,outcome,[3],inactive
same,outcome,[4],inactive
same,outcome,[5],inactive
same,outcome,[6],inactive
same,outcome,[8],inactive
same,outcome,[20],inactive
same,outcome,[9],inactive
same,activation,[10],30.5% (active)
same,outcome,[11],inactive
same,activation,[12],42% (active)
same,outcome,[13],inactive
same,outcome,[14],inactive
same,outcome,[15],inactive
same,outcome,[16],inactive
Cc1cc(OCCn2ccnc2)cc(C)c1Cl,activation,[1],146% (active)
same,outcome,[2],inactive
same,outcome,[3],inactive
same,outcome,[4],inactive
same,outcome,[5],inactive
same,outcome,[6],inactive
same,outcome,[8],inactive
same,outcome,[20],inactive
same,outcome,[9],inactive
same,activation,[10],42% (active)
same,outcome,[11],inactive
same,activation,[12],34.8% (active)
same,outcome,[13],inactive
same,outcome,[14],inactive
same,outcome,[15],inactive
same,outcome,[16],inactive
O=C(NCC(c1cccs1)N1CCOCC1)c1ccc(Cl)c([N+](=O)[O-])c1 (stereo unspecified),activation,[1],135% (active)
same,outcome,[2],inactive
same,outcome,[3],inactive
same,outcome,[4],inactive
same,outcome,[5],inactive
same,outcome,[6],inactive
same,outcome,[8],inactive
same,outcome,[20],inactive
same,outcome,[9],inactive
same,outcome,[10],inactive
same,outcome,[11],inactive
same,activation,[12],21.6% (active)
same,outcome,[13],inactive
same,outcome,[14],inactive
same,outcome,[15],inactive
same,outcome,[16],inactive
COc1ccc(N2CCN(Cc3nc4ccccc4n3C)CC2)cc1,activation,[1],154% (active)
same,outcome,[2],inactive
same,outcome,[3],inactive
same,outcome,[4],inactive
same,outcome,[5],inactive
same,outcome,[6],inactive
same,outcome,[8],inactive
same,outcome,[20],inactive
same,outcome,[9],inactive
same,outcome,[10],inactive
same,outcome,[11],inactive
same,outcome,[12],inactive
same,outcome,[13],inactive
same,outcome,[14],inactive
same,outcome,[15],inactive
same,outcome,[16],inactive
CN1CCN(C(=O)c2cccn(Cc3c(Cl)cccc3Cl)c2=O)CC1,activation,[1],147% (active)
same,activation,[2],88% (active)
same,outcome,[3],inactive
same,outcome,[4],inactive
same,outcome,[5],inactive
same,outcome,[6],inactive
same,outcome,[8],inactive
same,outcome,[20],inactive
same,outcome,[9],inactive
same,outcome,[10],inactive
same,outcome,[11],inactive
same,activation,[12],42.6% (active)
same,outcome,[13],inactive
same,outcome,[14],inactive
same,outcome,[15],inactive
same,outcome,[16],inactive
Cc1ccc(C(=O)NNC(=S)NC(=O)COc2ccccc2)cc1,activation,[1],171% (active)
same,outcome,[2],inactive
same,outcome,[3],inactive
same,outcome,[4],inactive
same,outcome,[5],inactive
same,outcome,[6],inactive
same,outcome,[8],inactive
same,outcome,[20],inactive
same,outcome,[9],inactive
same,outcome,[10],inactive
same,outcome,[11],inactive
same,activation,[12],112% (active)
same,outcome,[13],inactive
same,outcome,[14],inactive
same,outcome,[15],inactive
same,outcome,[16],inactive
COc1ccc(C(CCNCc2ccc(N(C)C)cc2)c2ccccc2)cc1 (stereo unspecified),activation,[1],165% (active)
same,outcome,[2],inactive
same,outcome,[3],inactive
same,outcome,[4],inactive
same,outcome,[5],inactive
same,outcome,[6],inactive
same,outcome,[8],inactive
same,outcome,[20],inactive
same,outcome,[9],inactive
same,outcome,[10],inactive
same,outcome,[11],inactive
same,activation,[12],26.5% (active)
same,outcome,[13],inactive
same,outcome,[14],inactive
same,outcome,[15],inactive
same,outcome,[16],inactive
COc1ccc(C(CNC(=O)c2cccc(NS(=O)(=O)c3ccc(Br)cc3)c2)N(C)C)cc1 (stereo unspecified),activation,[1],253% (active)
same,activation,[2],83% (active)
same,outcome,[3],inactive
same,outcome,[4],inactive
same,outcome,[5],inactive
same,outcome,[6],inactive
same,outcome,[8],inactive
same,outcome,[20],inactive
same,outcome,[9],inactive
same,activation,[10],35% (active)
same,outcome,[11],inactive
same,activation,[12],29.9% (active)
same,outcome,[13],inactive
same,outcome,[14],inactive
same,outcome,[15],inactive
same,outcome,[16],inactive
O=C(COc1cc(Cl)c(Cl)cc1Cl)NCCc1ccccn1,activation,[1],60% (active)
same,outcome,[2],inactive
same,outcome,[3],inactive
same,outcome,[4],inactive
same,outcome,[5],inactive
same,outcome,[6],inactive
same,outcome,[8],inactive
same,outcome,[20],inactive
same,outcome,[9],inactive
same,activation,[10],53.5% (active)
same,outcome,[11],inactive
same,activation,[12],12.5% (active)
same,outcome,[13],inactive
same,outcome,[14],inactive
same,outcome,[15],inactive
same,outcome,[16],inactive
NC1=NC2(CCN(Cc3ccccc3)CC2)n2c(nc3ccccc32)N1,activation,[1],54% (active)
same,outcome,[2],inactive
same,outcome,[3],inactive
same,outcome,[4],inactive
same,outcome,[5],inactive
same,outcome,[6],inactive
same,outcome,[8],inactive
same,outcome,[20],inactive
same,outcome,[9],inactive
same,outcome,[10],inactive
same,outcome,[11],inactive
same,outcome,[12],inactive
same,outcome,[13],inactive
same,outcome,[14],inactive
same,outcome,[15],inactive
same,outcome,[16],inactive
